Compound activity as filed in PubChem BioAssay.
In the library only some 3.4% were active in any assay of this set; here they are far more common.
TEAD-YAP inh = TEAD-YAP interaction inhibition. HEK-TIYL cells, TEAD-Gal4/YAP UAS-luciferase luminescence. inhibition, % at 9.12 µM. actives 1.4% (n = 640,000); in the data active = inhibition above about 32%;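 also: 0% = median of test compound wells and 100% = reference inhibitor wells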
FBW7 activator = human FBW7 E3 ligase activation, primary screen; actives 0.13% (n = 650,000); Q969H0; AlphaScreen FBW7–phospho-cyclin E peptide binding, activator screen; normalized activity (activation), % at 26.1 µM; in the data active = normalized activity above about 1.9%;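 also: purified mutant Fbw7 with reduced substrate affinity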
GPR151 activ = activates the human receptor GPR151 | activation, % at 11.2 µM | AID 1508602 | PathHunter beta-arrestin GPR151 cells, luminescence | actives 1% (n = 650,000); in the data active = activation above about 4.9%;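 also: 0% = median of compound wells and 100% = cells with positive control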
MITF inh = blocks human microphthalmia-associated transcription factor. AlphaScreen MITF homodimerization, bead proximity signal. inhibition, % at 2.6 µM. actives 0.91% (n = 650,000); in the data active = inhibition above about 50%;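 also: 0% = vehicle wells with protein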
Target sequence (O75030 whole entry, looked up): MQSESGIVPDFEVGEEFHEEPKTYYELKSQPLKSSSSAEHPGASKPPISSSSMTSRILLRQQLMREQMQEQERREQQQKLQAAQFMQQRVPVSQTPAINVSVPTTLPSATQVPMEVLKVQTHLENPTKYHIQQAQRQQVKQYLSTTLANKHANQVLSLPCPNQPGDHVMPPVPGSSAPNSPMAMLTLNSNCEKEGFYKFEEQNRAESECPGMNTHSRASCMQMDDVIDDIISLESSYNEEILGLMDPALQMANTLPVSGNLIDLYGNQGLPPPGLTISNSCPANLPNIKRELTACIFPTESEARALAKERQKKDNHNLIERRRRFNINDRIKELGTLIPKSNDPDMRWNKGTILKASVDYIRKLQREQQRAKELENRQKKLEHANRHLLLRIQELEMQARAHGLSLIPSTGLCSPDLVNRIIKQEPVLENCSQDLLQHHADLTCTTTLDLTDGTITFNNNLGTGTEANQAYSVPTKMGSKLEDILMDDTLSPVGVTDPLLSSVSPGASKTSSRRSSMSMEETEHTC
MITF inh conf = confirmation of human MITF inhibitors; AlphaScreen MITF homodimerization, biotin/His-MITF beads; shares compounds with MITF inh; actives 16% (n = 4,700); AID 1259372; inhibition, % at 2.6 µM;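 active = inhibition above a cutoff derived from the DMSO control wells, cut at about 28% in these data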;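 also: 0% = MITF dimer wells with DMSO only; inhibitors lower the bead chemiluminescence by keeping MITF from dimerizing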
AlphaScreen intf2 = AlphaScreen optical interference, counter-screen; shares compounds with MITF inh; LysRS AlphaScreen counterscreen, signal interference, triplicate; inhibition, % at 2.6 µM; actives 7.6% (n = 4,700);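 active = inhibition above a cutoff derived from the DMSO control wells, cut at about 30% in these data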
Active calls of the source: *.

CC(C)(Cc1ccc(O)cc1)NC(=O)SCc1ccccc1 was read as TEAD-YAP inh -1, FBW7 activator 0, GPR151 activ 0 and MITF inh 6.
`CCOC(=O)CSC1=C(C#N)C(c2cccc(Cl)c2Cl)CC(=O)N1` (stereo not given) gave TEAD-YAP inh 10, FBW7 activator 0, GPR151 activ -1 and MITF inh 23.
CCOc1ccc(OCCOCCN2CCN(C)CC2)cc1 was read as TEAD-YAP inh 7, FBW7 activator 0, GPR151 activ -1, MITF inh 72*, MITF inh conf 12 and AlphaScreen intf2 -6.
Fc1ccc(OCCCn2cncn2)cc1 was read as TEAD-YAP inh 4, FBW7 activator 0, GPR151 activ 0, MITF inh 71*, MITF inh conf 8 and AlphaScreen intf2 19.
Screening CNC(=O)c1ncccc1Nc1cc(Nc2ccc3[nH]ncc3c2)ncc1C(F)(F)F returned TEAD-YAP inh 9, FBW7 activator 0, GPR151 activ 1 and MITF inh 3.
O=C(NCc1cccs1)c1cc(-c2ccccc2)n[nH]1 was read as TEAD-YAP inh -63, FBW7 activator 0, GPR151 activ -1 and MITF inh 4.
Screening CCN(CC(=O)Nc1ccc(NC(C)=O)cc1)CC(=O)Nc1ccc(Cl)c(Cl)c1 returned TEAD-YAP inh -7, FBW7 activator 0, GPR151 activ -2, MITF inh 94*, MITF inh conf 11 and AlphaScreen intf2 14.
Screening O=C(CC(=O)N/N=C/c1cccc([N+](=O)[O-])c1)N/N=C/c1cccc([N+](=O)[O-])c1 returned TEAD-YAP inh 17, FBW7 activator 0, GPR151 activ 0 and MITF inh 8.
For CSc1ccc(CN(C)CCc2ccccn2)cc1 the results were TEAD-YAP inh 6, FBW7 activator 0, GPR151 activ 1, MITF inh 68*, MITF inh conf 14 and AlphaScreen intf2 21.
CCOC(=O)[C@@H]1C(=O)NC(SCC(N)=O)=C(C#N)[C@H]1c1ccccc1OCC was read as TEAD-YAP inh -5, FBW7 activator 0, GPR151 activ 0 and MITF inh -3.
Clc1ccc(-c2c[n+]3c(n2-c2ccccc2)CCC3)cc1 was read as TEAD-YAP inh 12, FBW7 activator 0, GPR151 activ 0 and MITF inh 2.
N#C/C(=C/c1cccc([N+](=O)[O-])c1)C(=O)Nc1ccc(O)cc1 was read as TEAD-YAP inh -8, FBW7 activator 1, GPR151 activ -1 and MITF inh 1.
`Cc1cc(C)c(OCCOCCN2CCN(C)CC2)c(Cl)c1` gave TEAD-YAP inh -3, FBW7 activator 0, GPR151 activ 1, MITF inh 67*, MITF inh conf 20 and AlphaScreen intf2 16.
For COc1ccccc1CN1CCN(Cc2ccccc2C(F)(F)F)CC1 the results were TEAD-YAP inh 9, FBW7 activator 0, GPR151 activ -2, MITF inh 70*, MITF inh conf -7 and AlphaScreen intf2 1.
Screening CCOC(=O)NC(=S)N/N=C/c1ccccn1 returned TEAD-YAP inh 3, FBW7 activator -2, GPR151 activ 1, MITF inh 64*, MITF inh conf -8 and AlphaScreen intf2 32*.
For Brc1csc(CN2CCN(Cc3ccc4c(c3)OCO4)CC2)c1 the results were TEAD-YAP inh 0, FBW7 activator 1, GPR151 activ 0, MITF inh 62*, MITF inh conf 10 and AlphaScreen intf2 13.
`Cc1ccc(C(=O)Cn2nnc(-c3ccc(N)cc3)n2)cc1` gave TEAD-YAP inh 0, FBW7 activator 0, GPR151 activ -1, MITF inh 73*, MITF inh conf 16 and AlphaScreen intf2 10.
COc1cc(OC)cc(C(=O)N2CCN(Cc3cc(OC)c(OC)cc3OC)CC2)c1 was read as TEAD-YAP inh -2, FBW7 activator 0, GPR151 activ 3 and MITF inh 49.
For Cc1ccc(S(=O)(=O)N2CCC(O)(c3cccnc3)CC2)cc1 the results were TEAD-YAP inh -1, FBW7 activator 0, GPR151 activ -1 and MITF inh 33.
c1ccc2c(Nc3nc(NCc4nc5ccccc5[nH]4)c4ncn(-c5ccsc5)c4n3)nccc2c1 was read as TEAD-YAP inh 27, FBW7 activator 1, GPR151 activ 2, MITF inh 62*, MITF inh conf -7 and AlphaScreen intf2 11.
For O=C(c1ccco1)N1CCN(Cc2ccccc2Br)CC1 the results were TEAD-YAP inh -40, FBW7 activator 0, GPR151 activ 0, MITF inh 60*, MITF inh conf 6 and AlphaScreen intf2 14.
`CN(C)c1nc2c(c(=O)[nH]c(=O)n2C)n1Cc1cccc(Br)c1` gave TEAD-YAP inh -1, FBW7 activator 0, GPR151 activ 4 and MITF inh -1.
For CCOc1ccc(-c2cc(=O)c3ccc(NC(=O)c4ccncc4)cc3o2)cc1 the results were TEAD-YAP inh -9, FBW7 activator 0, GPR151 activ 1 and MITF inh 0.
`N#C/C(=C\C=C\c1ccco1)C(N)=S` gave TEAD-YAP inh 0, FBW7 activator -1, GPR151 activ -1, MITF inh 65*, MITF inh conf 60* and AlphaScreen intf2 87*.
For CCOc1ccc(NC(=O)c2c(NCc3ccc(N(C)C)cc3)sc3c2CCC3)cc1 the results were TEAD-YAP inh -12, FBW7 activator 0, GPR151 activ -2 and MITF inh -3.
For COc1cc(NC(=S)NCCO)cc(OC)c1 the results were TEAD-YAP inh 3, FBW7 activator 1, GPR151 activ 4 and MITF inh 15.
For COC(=O)CSc1nc2cc(OC)c(OC)cc2cc1C the results were TEAD-YAP inh 4, FBW7 activator 0, GPR151 activ -1 and MITF inh -1.
`C(=N\Nc1nc(-c2ccccn2)cs1)/c1cccnc1` gave TEAD-YAP inh -4, FBW7 activator 0, GPR151 activ -2, MITF inh 52*, MITF inh conf 30* and AlphaScreen intf2 54*.
`CC1=CC2=NC(C(F)(F)F)(C(F)(F)F)N=C(c3cccnc3)N2C=C1` gave TEAD-YAP inh 0, FBW7 activator 0, GPR151 activ -1 and MITF inh -2.
For Nc1nnc(-c2nonc2N)o1 the results were TEAD-YAP inh -1, FBW7 activator 0, GPR151 activ 1 and MITF inh 5.
For COc1cc2c(cc1NC(=O)C(Cl)Cl)oc1ccccc12 the results were TEAD-YAP inh -15, FBW7 activator 0, GPR151 activ -2 and MITF inh 0.
